For 13 compounds, growth results are on record in PubChem BioAssay (NCI).

Some test systems named below: SR leukemia; RPMI-8226 leukemia; OVCAR-8 ovarian; OVCAR-5 ovarian; OVCAR-4 ovarian; SK-OV-3 ovarian; IGROV1 ovarian; OVCAR-3 ovarian; HS 578T breast; NCI/ADR-RES ovarian.
Assay in all cases: NCI-60 one-dose screen, 48 h (100 = growth as untreated, 0 = no growth, -100 = all killed)
What all share (details): 10 µM unless noted

This is part of a sample that, as a whole, favours compounds with a hit. Of some 83,000 tested, about 20% had one in any assay.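 Treatment: one concentration, 48 hours, 96-well format. Scoring: percent growth, with anything below 10 considered active.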 Unmarked numbers belong to inactive results. Calls of active or inactive are those of the source.

With `COc1cc2c(cc1OCCCCN1CCN(C(=S)SCCC(C#N)(c3ccccc3)c3ccccc3)CC1)N=C[C@@H]1CCCN1C2=O`, the growth in the experiment on SR leukemia is -44.1% (active); in the experiment on RPMI-8226 leukemia, -18% (active); in the experiment on OVCAR-8 ovarian, 15.9%; with OVCAR-5 ovarian, -17.1% (active); in the experiment with OVCAR-4 ovarian, -11.8% (active); in the experiment with SK-OV-3 ovarian, -7.37% (active). In addition, the growth with IGROV1 ovarian was -76.6% (active); in the experiment with OVCAR-3 ovarian, -85.9% (active); in the experiment with HS 578T breast, -11.7% (active); in the experiment with NCI/ADR-RES ovarian it was 13.9%.

Regarding `COc1cc(C(=O)c2c(-c3ccccc3)oc3c(OC)cccc23)cc(OC)c1OC`, the growth in the experiment on SR leukemia is 6.57% (active); in the experiment with RPMI-8226 leukemia it was 17.6%; in the experiment with OVCAR-8 ovarian it was 17.2%; with OVCAR-5 ovarian, 39.8%; in the experiment with OVCAR-4 ovarian it was 32.3%; with SK-OV-3 ovarian, 44.2%. The growth is 12.3% with IGROV1 ovarian, -13.2% (active) with OVCAR-3 ovarian, 2.09% (active) in the experiment with HS 578T breast and 11.9% in the experiment with NCI/ADR-RES ovarian.

`CCn1cc(CNc2ccc(C(=O)Nc3cc4cc(OC)c(OC)cc4c(C)n3)cc2)cn1`: the growth with SR leukemia is 12.2%; in the experiment on RPMI-8226 leukemia, 34.7%; with OVCAR-8 ovarian, 28%; with OVCAR-5 ovarian it was 93.1%; in the experiment on OVCAR-4 ovarian, 46.5%; in the experiment on SK-OV-3 ovarian, 56.8%. The growth is 73% with IGROV1 ovarian, 54.8% with OVCAR-3 ovarian, 70.3% in the experiment on HS 578T breast and 35.5% with NCI/ADR-RES ovarian.

Turning to `CCOC(=O)C1=C(C)C(Cl)=N/C1=C\c1[nH]c(Cl)c(C)c1C(=O)OCC`, the growth in the experiment on SR leukemia was 86.3%; with RPMI-8226 leukemia it was 65.1%; with OVCAR-8 ovarian, 99.1%; with OVCAR-5 ovarian, 124%; in the experiment with OVCAR-4 ovarian, 95.4%; in the experiment on SK-OV-3 ovarian it was 81.8%. Further, the growth in the experiment on IGROV1 ovarian is 112%; in the experiment with OVCAR-3 ovarian, 116%; in the experiment on HS 578T breast it was 103%; with NCI/ADR-RES ovarian it was 104%.

`O=c1cc(-c2ccccc2)[nH]c2ncc(-c3ccc(F)cc3)n12`: the growth in the experiment with SR leukemia is 16.1%; with RPMI-8226 leukemia, 74.5%; in the experiment on OVCAR-8 ovarian, 89.4%; in the experiment on OVCAR-5 ovarian it was 94.5%; in the experiment with OVCAR-4 ovarian it was 93.9%; in the experiment with SK-OV-3 ovarian, 82.1%. Besides, the growth is 67% in the experiment with IGROV1 ovarian, 54% with OVCAR-3 ovarian, 68% with HS 578T breast and 45.3% in the experiment with NCI/ADR-RES ovarian.

With `O=S1(=O)C=C(c2ccccc2)C(c2ccccc2)=C1`, the growth in the experiment on SR leukemia is -3.82% (active); in the experiment on RPMI-8226 leukemia, 4.61% (active); with OVCAR-8 ovarian, 6.07% (active); in the experiment with OVCAR-5 ovarian it was 85.1%; in the experiment on OVCAR-4 ovarian, 27.6%; in the experiment with SK-OV-3 ovarian it was 88.8%. Moreover, the growth is 11.7% in the experiment on IGROV1 ovarian, -86% (active) in the experiment with OVCAR-3 ovarian, -5.2% (active) in the experiment with HS 578T breast and 8.7% (active) in the experiment on NCI/ADR-RES ovarian.

`Cc1nc2sc(C(=O)Nc3cccc(Br)c3C)c(N)c2cc1C(O)c1ccccc1` (stereo not given): the growth was 7.47% (active) with SR leukemia; 2.82% (active) in the experiment on RPMI-8226 leukemia; 12.2% with OVCAR-8 ovarian; 32.3% in the experiment with OVCAR-5 ovarian; 47.1% in the experiment on OVCAR-4 ovarian; 11.4% in the experiment on SK-OV-3 ovarian. In addition, the growth with IGROV1 ovarian is 15.5%; with OVCAR-3 ovarian, -2.75% (active); in the experiment on HS 578T breast it was 12.3%; with NCI/ADR-RES ovarian, 4.66% (active).

As to `COc1ccc(/C=C(/C(=O)n2cnnn2)c2cc(OC)c(OC)c(OC)c2)cc1`, the growth was 14.8% with SR leukemia; 3.48% (active) in the experiment with RPMI-8226 leukemia; 22.1% with OVCAR-8 ovarian; 41.2% with OVCAR-5 ovarian; 60.6% with OVCAR-4 ovarian; 14.6% in the experiment on SK-OV-3 ovarian. For the same compound, the growth with IGROV1 ovarian was 41.4%; in the experiment on OVCAR-3 ovarian, 1.46% (active); in the experiment with HS 578T breast, 13.5%; in the experiment with NCI/ADR-RES ovarian, 12.2%.

In the case of `CCCCNC(=O)Oc1ccc(/C(=C(/C)Cc2ccc(OC)cc2)c2ccc(OCCN3CCCCCC3)cc2)cc1`, the growth is -44.2% (active) with SR leukemia; 33.6% with RPMI-8226 leukemia; 89.9% in the experiment with OVCAR-8 ovarian; 96% in the experiment with OVCAR-5 ovarian; 84.4% with OVCAR-4 ovarian; 85.8% with SK-OV-3 ovarian. The growth is 92.3% with IGROV1 ovarian, 63.9% with OVCAR-3 ovarian, 82.1% in the experiment with HS 578T breast and 81.4% with NCI/ADR-RES ovarian.

For the compound `Ic1ccccc1I`, the growth was 90.1% in the experiment on SR leukemia; 104% in the experiment on RPMI-8226 leukemia; 96.8% in the experiment on OVCAR-8 ovarian; 98% in the experiment with OVCAR-5 ovarian; 101% in the experiment on OVCAR-4 ovarian; 106% with SK-OV-3 ovarian. Moreover, the growth with IGROV1 ovarian is 99.8%; in the experiment with OVCAR-3 ovarian, 110%; in the experiment on HS 578T breast, 97.1%; in the experiment with NCI/ADR-RES ovarian, 101%.

Take `CN1CCN(Cc2ccc(NC(=O)c3cncc(C#Cc4cnc(N)c5ccc(F)cc45)c3)cc2C(F)(F)F)CC1`: the growth with SR leukemia was -25.9% (active); in the experiment with RPMI-8226 leukemia, 4.27% (active); with OVCAR-8 ovarian it was 33.9%; in the experiment with OVCAR-5 ovarian, 44.7%; in the experiment with OVCAR-4 ovarian, 30.9%; with SK-OV-3 ovarian it was -4.24% (active). The growth is 0.192% (active) with IGROV1 ovarian, 19.7% in the experiment with OVCAR-3 ovarian, 11.4% in the experiment on HS 578T breast and 35.3% with NCI/ADR-RES ovarian.

Take `Cn1ccc(=O)nc1`: the growth in the experiment on SR leukemia was 68.7%; in the experiment on RPMI-8226 leukemia, 101%; in the experiment on OVCAR-8 ovarian, 78.7%; in the experiment with OVCAR-5 ovarian it was 74.5%; in the experiment with OVCAR-4 ovarian, 76.1%; with SK-OV-3 ovarian, 93%. The growth is 79% with IGROV1 ovarian, 115% with OVCAR-3 ovarian, 132% in the experiment on HS 578T breast and 93.4% in the experiment with NCI/ADR-RES ovarian.

Take `O=P(O)(O)OCC1OC(n2cnc3c(NCc4ccco4)ncnc32)C(O)C1O` (stereo not given): the growth with SR leukemia is 27.1%; in the experiment with RPMI-8226 leukemia, -23.6% (active); in the experiment with OVCAR-8 ovarian it was 9.63% (active); in the experiment on OVCAR-5 ovarian, 45.3%; in the experiment with OVCAR-4 ovarian, 15.7%; in the experiment on SK-OV-3 ovarian it was 1.95% (active). Moreover, the growth with IGROV1 ovarian is -36.4% (active); with OVCAR-3 ovarian, -72% (active); in the experiment with HS 578T breast it was 32.5%; in the experiment on NCI/ADR-RES ovarian, 19.5%.
